# Records with an inconclusive call do not appear. Entries that show only a call come without a potency. Activity calls are given as the source filed them. Unless noted, calls follow the shape of the dose curve; as a rule, active = well fitted curve in the direction sought with a large enough effect; inconclusive = small, poorly fitted or top-dose-only effect, or another doubt; inactive = no such curve, though single readings can be large; an effect the other way counts as inactive or inconclusive.
# Key:
# [1] = AP1 Signaling Pathway (AID 357; active = well fitted curve in either direction with a large enough effect, not every such curve was filed as active)
# Procedure, shortened: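 AP-1-bla ME-180 cells with beta-lactamase reporter under AP-1 response element, stimulated with EC50 EGF; compounds titrated, 5 hours at 37 degrees Celsius. CCF4 read at 460/530 nm ratio; positive and negative modulators judged by AC50.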
# [2] = target: Cytochrome P450 1A2 (Homo sapiens) (UniProt P05177); assay: p450-cyp1a2 (AID 410; calls by dose curve)
# Procedure, shortened: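 Luminescent readout of luciferin formed from Luciferin-ME by human CYP1A2; data normalized against complete inhibition by 57 uM furafylline. Enzyme 20nM, substrate 100uM at Km, 100mM KPO4 buffer, 60 min reaction at room temperature.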
# [3] = NFAT Signaling Pathway (AID 444; active = well fitted curve in either direction with a large enough effect, not every such curve was filed as active;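 also: carbachol stimulus at about its EC50 of 1 µM final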); conditions: Jurkat NFAT-bla M1, carbachol, beta-lactamase ratio, 5 h; at 38 µM (top of the series)
# Procedure, shortened: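 Jurkat cells with NFAT-driven β-lactamase reporter and co-expressed M1 receptor, stimulated with carbachol (final 1 uM, ~EC50), compound titration, 5 h at 37 °C. CCF4 loaded 1 h at RT; 460/530 nm ratio gave %activity and AC50.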
# [4] = target: Glucocorticoid receptor (Homo sapiens) (UniProt P04150); assay: GR-GFP Redistribution (AID 450;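 active = compounds whose dose series gives a full or clear partial fitted curve of increased nuclear translocation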; also: potency is read from the fitted curve at half-maximal effect); conditions: U2OS GR-GFP nuclear translocation, laser cytometry, 2 h
# [5] = target: Glucocorticoid receptor (Homo sapiens) (UniProt P04150); assay: GR-EFC Redistribution (AID 451; calls by dose curve; also: potency is read from the fitted curve at half-maximal effect); conditions: CHO-K1 GR-EFC translocation, beta-gal luminescence, 2 h
# Procedure, shortened: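 CHO-K1 cells expressing nuclear EA and GR-ED fragments of b-gal; compounds titrated up to 46 uM final, 2 h at 37 C. GR nuclear translocation read as complemented b-gal luminescence after 1 h RT detection.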
# [6] = target: Mitogen-activated protein kinase 10 (Mus musculus) (UniProt Q61831); assay: JNK3 AlphaScreen Assay (AID 530; active = well fitted curve in either direction with a large enough effect, not every such curve was filed as active;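 also: kinase came from lysate of stimulated human HepG2 cells; signal reports phosphorylation of biotinylated GST-cJun 1-79 at Ser73 with 10 µM ATP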)
# Procedure, shortened: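 Pre-activated (IL-1β/TNFα) JNK3 in HepG2 lysates phosphorylates biotin-GST-cJun(1-79), 10 uM ATP; anti-phospho-cJun(Ser73) AlphaScreen read at room temperature, pH 7.6 Tris buffer. Compounds pre-incubated 15 min as titrations.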
# [7] = target: 3',5'-cyclic-AMP phosphodiesterase 4B (Homo sapiens) (UniProt Q07343); assay: qHTS Assay for Inhibitors of PDE-IV (AID 607; active = well fitted activation curve with a large enough effect in the main read-out, with a control signal flat, not every such curve was filed as active)
# Procedure, shortened: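 ACTOne HEK293 cells carry a modified cAMP-gated CNG channel and express endogenous PDE4; plated 1000 cells/well, compounds up to 22.9 uM final. Membrane-potential dye fluorescence (ex 535/em 590) was read; parental cells received 10 uM forskolin + 100 uM RO 20-1724.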
# [8] = target: Cytochrome P450 2C9 (Homo sapiens) (UniProt P11712); assay: qHTS Assay for Inhibitors and Substrates of Cytochrome P450 2C9 (AID 883); also: potency is read from the fitted curve at half-maximal effect; nearly all actives have a fitted effect of over 60% in size
# Procedure, shortened: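 Signal: luciferase luminescence reporting luciferin produced by CYP2C9. Conditions: 10nM enzyme, Luciferin-H 100uM at KM, 25mM KPO4, 37C, 60 min NADPH-driven reaction. Reference: 57uM sulphaphenazole as 100% inhibition.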
# [9] = target: Cytochrome P450 2C19 (Homo sapiens) (UniProt P33261); assay: qHTS Assay for Inhibitors and Substrates of Cytochrome P450 2C19 (AID 899); also: potency is read from the fitted curve at half-maximal effect; nearly all actives have a fitted effect of over 60% in size
# Procedure, shortened: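 Signal comes from luciferase acting on luciferin released by CYP2C19-mediated hydroxylation of Luciferin-H EGE, 10uM (KM). Assay mix: 5nM enzyme, 50mM KPO4; 60 min at 37C with NADPH regeneration. Data normalized against 57uM ketoconazole.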
# [10] = qHTS Assay for Identification of Small Molecule Agonists for Thrombopoietin (TPO) Signaling Pathway (AID 917)
# Procedure, shortened: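 Reporter: GpIIb promoter–luciferase in murine Ba/F3 expressing human TPO receptor. Pre-starved of IL-3 overnight; compounds with 26 pM TPO, 24 hrs, 37 C/5% CO2; luminescence read.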
# [11] = target: Muscarinic acetylcholine receptor M1 (Rattus norvegicus) (UniProt P08482); assay: qHTS Assay for Antagonists of Acetylcholine Muscarinic M1 Receptor: Measurement of IP-One Response (AID 944); also: potency is read from the fitted curve at half-maximal effect; nearly all actives have a fitted effect of over 75% in size
# Procedure, shortened: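 M1-CHO (rat), 2000 cells/well, overnight recovery; cpd 10 min; carbachol EC80 (200 nM), 30 min, HEPES buffer + 50 mM LiCl pH 7.4; IP-One HTRF, Ex 337, Em 620/665 nm.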
# [12] = target: Pyruvate kinase (Leishmania mexicana) (UniProt Q27686); assay: qHTS Validation Assay for Inhibitors of Leishmania Mexicana Pyruvate Kinase (AID 945)
# Procedure, shortened: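 Read-out: luminescence from PKLight stop/detection reagent, data normalized to DMSO. Reaction: 0.2 nM E451W LmPYK, 0.5 mM PEP, 0.1 mM ADP, pH 7.2, 1 h room temperature.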
# [13] = target: Pyruvate kinase PKM (Homo sapiens) (UniProt P14618); assay: qHTS Assay for Activators of Human Muscle Pyruvate Kinase (AID 954; active = well fitted curve in the direction sought with a large enough effect, not every such curve was filed as active)
# Procedure, shortened: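 Luminescence from a luciferase ATP-detection/stop reagent reported PKM2 activity. Reactions contained 0.1 nM purified human enzyme, 0.5 mM PEP, 0.1 mM ADP and 7 mM MgCl2 at pH 7.2, run 1 h at RT.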
# [14] = target: Alpha-galactosidase (Coffea arabica) (UniProt Q42656); assay: Counterscreen for Glucocerebrosidase Inhibitors: qHTS Assay for Coffee Bean alpha-Galactosidase at pH 4.5 (AID 957)
# Procedure, shortened: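 Coffee bean alpha-galactosidase 2 nM, substrate 4-MU-alpha-Gal 80 uM, pH 4.5 citrate/Tween-20, 20 min RT. Cpd titration 0.7 nM–77 uM. Stop pH 10, fluorescence 365/440 nm; Hill-equation AC50.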
# [15] = target: Alpha-galactosidase A (Homo sapiens) (UniProt P06280); assay: Counterscreen for Glucocerebrosidase Inhibitors: qHTS Assay for Human alpha-Galactosidase at pH 4.5 (AID 992)
# Procedure, shortened: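 Enzyme at 2 nM final was combined with compound (0.7 nM to 77 uM) and 80 uM 4-methylumbelliferyl alpha-D-galactopyranoside in 50 mM citric acid, 0.005% Tween-20, pH 4.5. After 20 min at room temperature, fluorescence was read (Ex 365/Em 440 nm); AC50 came from Hill fits.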
# [16] = target: alpha-glucosidase (Oryza sativa, rice) (UniProt Q653V4); assay: Counterscreen for Glucocerebrosidase Inhibitors: qHTS Assay for Rice alpha-Glucosidase at pH 5.0 (AID 997)
# Procedure, shortened: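 Rice alpha-glucosidase (4 nM final) with 400 uM 4-methylumbelliferyl-alpha-D-glucopyranoside in citrate buffer pH 5.0, 20 min at room temperature, stopped at pH 10; fluorescence 365/440 nm, compounds 0.7 nM–77 uM, AC50 from Hill fits.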
# [17] = target: Alpha-galactosidase (Coffea arabica) (UniProt Q42656); assay: Counterscreen for Glucocerebrosidase Inhibitors: qHTS Assay for Coffee Bean alpha-Galactosidase at pH 5.9 (AID 998)
# Procedure, shortened: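 Green coffee bean enzyme (2 nM) with 4-methylumbelliferyl alpha-D-galactopyranoside (80 uM) in 50 mM citric acid, 0.005% Tween-20, pH 5.9, 20 min at room temperature; compounds 0.7 nM–77 uM. Stopped at pH 10, fluorescence Ex365/Em440; Hill-fit AC50.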
# [18] = qHTS Assay for Lipid Storage Modulators (AID 1519; calls by dose curve); conditions: Drosophila S3 cells, BODIPY lipid droplet/cell ratio, laser cytometry, cells loaded with oleic acid
# Procedure, shortened: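 Cells seeded at 5,000 per well were treated with compounds over a concentration series and loaded with oleic acid (400 uM, as added). Lipid droplet fluorescence (488 nm excitation, 500-530 nm channel) was read by laser-scanning cytometry and normalized to 20 uM Triacsin C.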
# [19] = target: Ubiquitin carboxyl-terminal hydrolase 1 (Homo sapiens) (UniProt O94782); assay: Inhibitors of USP1/UAF1: Pilot qHTS (AID 504865);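 also: rhodamine fluorescence freed from ubiquitin-rhodamine substrate followed over time; top concentration of the series differs between compounds; nearly all actives have a fitted effect of over 35% in size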
# Procedure, shortened: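 Deubiquitinase activity followed as kinetic rhodamine fluorescence release from 150 nM Ub-Rho. 1 nM USP1/UAF1 with compound, after 15 min room-temperature preincubation, in HEPES pH 7.8 buffer containing TCEP, EDTA, BSA and Tween-20.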
# [20] = target: DNA dC->dU-editing enzyme APOBEC-3G (Homo sapiens) (UniProt Q9HC16); assay: qHTS for inhibitors of Vif-A3G interactions: Validation (AID 588379)
# Procedure, shortened: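 HeLa cells stably expressing Vif and A3G-eYFP, 700 cells/well, incubated overnight at 37 deg C, then exposed to compound overnight at 37 deg C. Inhibition of Vif-mediated degradation read as increased yellow fluorescence (Ex 488/Em 500-530) by laser-scanning cytometry.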
# [21] = system: Zika virus NS2B-NS3 protease; assay: Primary screen GU AMC qHTS for Zika virus inhibitors (AID 1347154); also: nearly all actives have a fitted effect of over 70% in size
# Procedure, shortened: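 Unlinked Zika NS2B hydrophilic domain–NS3 protease complex at 25 nM in 10 mM Tris-HCl pH 8.0, 0.01% Tween 20, with an AMC peptide substrate. Fluorescence change (340/450 nm) over 15 min at room temperature, normalized to controls, fitted to 4-parameter Hill.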
# [22] = Primary qHTS for small molecule stabilizers of the endoplasmic reticulum resident proteome: Secreted ER Calcium Modulated Protein (SERCaMP) assay (AID 1508630)
# Procedure, shortened: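 GLuc-SERCaMP-expressing SH-SY5Y cells, pretreated 16 h with compound, are challenged with thapsigargin to empty ER calcium stores; after 4 h, coelenterazine is added directly to the medium and luminescence is imaged.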
# Chain of Glucocorticoid receptor (Homo sapiens) (P04150 whole entry, looked up, the tested form may be a part): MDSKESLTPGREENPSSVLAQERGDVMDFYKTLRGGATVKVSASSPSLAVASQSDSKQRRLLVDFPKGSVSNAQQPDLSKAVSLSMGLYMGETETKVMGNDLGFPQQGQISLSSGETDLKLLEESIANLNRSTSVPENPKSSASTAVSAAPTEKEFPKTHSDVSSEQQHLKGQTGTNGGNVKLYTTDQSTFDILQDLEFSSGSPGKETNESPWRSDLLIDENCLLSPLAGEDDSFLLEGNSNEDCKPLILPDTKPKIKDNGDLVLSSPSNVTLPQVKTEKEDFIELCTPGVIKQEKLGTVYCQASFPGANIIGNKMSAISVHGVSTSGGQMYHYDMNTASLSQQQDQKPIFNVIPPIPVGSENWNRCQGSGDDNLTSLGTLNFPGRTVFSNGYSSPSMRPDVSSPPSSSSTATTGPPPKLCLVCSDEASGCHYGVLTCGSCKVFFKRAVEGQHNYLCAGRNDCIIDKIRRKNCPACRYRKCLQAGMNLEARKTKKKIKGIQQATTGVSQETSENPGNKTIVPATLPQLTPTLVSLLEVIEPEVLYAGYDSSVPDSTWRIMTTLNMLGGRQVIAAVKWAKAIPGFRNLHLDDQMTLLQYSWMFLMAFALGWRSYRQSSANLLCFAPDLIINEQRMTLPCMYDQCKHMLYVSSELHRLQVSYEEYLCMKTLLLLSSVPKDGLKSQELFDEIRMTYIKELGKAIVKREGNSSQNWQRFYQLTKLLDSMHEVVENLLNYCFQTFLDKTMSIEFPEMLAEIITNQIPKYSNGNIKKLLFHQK
# Chain of Alpha-galactosidase (Coffea arabica) (Q42656 whole entry, looked up): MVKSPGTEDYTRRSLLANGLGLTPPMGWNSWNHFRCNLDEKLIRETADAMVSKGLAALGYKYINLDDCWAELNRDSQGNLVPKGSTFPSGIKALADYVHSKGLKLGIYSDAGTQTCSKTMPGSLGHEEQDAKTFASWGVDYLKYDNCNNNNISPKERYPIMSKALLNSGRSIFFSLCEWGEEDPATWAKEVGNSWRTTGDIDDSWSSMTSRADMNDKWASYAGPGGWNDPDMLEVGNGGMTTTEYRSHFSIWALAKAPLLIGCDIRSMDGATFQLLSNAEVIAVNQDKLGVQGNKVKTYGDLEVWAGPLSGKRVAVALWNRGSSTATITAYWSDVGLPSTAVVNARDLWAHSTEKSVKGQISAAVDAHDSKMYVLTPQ
# Chain of 3',5'-cyclic-AMP phosphodiesterase 4B (Homo sapiens) (Q07343 whole entry, looked up): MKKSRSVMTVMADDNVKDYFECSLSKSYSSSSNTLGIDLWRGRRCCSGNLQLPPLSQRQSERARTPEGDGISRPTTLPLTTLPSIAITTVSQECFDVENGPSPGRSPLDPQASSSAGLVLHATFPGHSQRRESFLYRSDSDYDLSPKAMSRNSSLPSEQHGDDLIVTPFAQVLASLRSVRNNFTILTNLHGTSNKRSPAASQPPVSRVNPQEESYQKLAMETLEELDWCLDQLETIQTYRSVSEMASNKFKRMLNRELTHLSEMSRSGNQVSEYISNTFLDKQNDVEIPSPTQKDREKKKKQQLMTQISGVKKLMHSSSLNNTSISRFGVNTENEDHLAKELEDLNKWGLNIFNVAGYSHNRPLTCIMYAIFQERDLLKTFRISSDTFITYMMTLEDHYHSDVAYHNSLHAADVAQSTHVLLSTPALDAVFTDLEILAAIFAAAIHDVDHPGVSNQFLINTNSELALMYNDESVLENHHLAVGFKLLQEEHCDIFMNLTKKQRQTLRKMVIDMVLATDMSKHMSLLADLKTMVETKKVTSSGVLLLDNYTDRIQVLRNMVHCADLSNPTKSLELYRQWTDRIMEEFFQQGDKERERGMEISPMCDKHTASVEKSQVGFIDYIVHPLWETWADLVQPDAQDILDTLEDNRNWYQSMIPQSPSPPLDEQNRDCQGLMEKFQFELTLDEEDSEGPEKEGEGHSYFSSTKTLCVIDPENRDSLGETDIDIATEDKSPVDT
# Chain of Ubiquitin carboxyl-terminal hydrolase 1 (Homo sapiens) (O94782 whole entry, looked up): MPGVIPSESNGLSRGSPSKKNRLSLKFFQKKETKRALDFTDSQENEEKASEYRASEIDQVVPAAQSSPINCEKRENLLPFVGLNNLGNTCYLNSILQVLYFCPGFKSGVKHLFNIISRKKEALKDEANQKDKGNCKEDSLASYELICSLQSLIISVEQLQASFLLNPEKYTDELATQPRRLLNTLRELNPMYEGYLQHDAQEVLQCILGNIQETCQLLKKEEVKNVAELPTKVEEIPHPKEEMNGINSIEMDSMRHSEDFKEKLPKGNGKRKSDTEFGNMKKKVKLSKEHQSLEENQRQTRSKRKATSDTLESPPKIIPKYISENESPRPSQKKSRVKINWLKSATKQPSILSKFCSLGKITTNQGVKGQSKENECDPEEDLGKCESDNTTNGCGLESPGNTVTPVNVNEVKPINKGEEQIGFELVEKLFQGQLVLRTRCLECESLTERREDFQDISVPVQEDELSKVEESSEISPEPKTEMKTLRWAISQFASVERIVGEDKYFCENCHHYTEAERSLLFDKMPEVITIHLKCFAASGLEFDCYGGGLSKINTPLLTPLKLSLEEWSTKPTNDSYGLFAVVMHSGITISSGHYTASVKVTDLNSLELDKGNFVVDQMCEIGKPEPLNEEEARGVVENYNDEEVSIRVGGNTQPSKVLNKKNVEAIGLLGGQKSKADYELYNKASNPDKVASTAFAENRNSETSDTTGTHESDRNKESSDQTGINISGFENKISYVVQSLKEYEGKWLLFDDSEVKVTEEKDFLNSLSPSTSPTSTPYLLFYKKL
# Chain of Alpha-galactosidase A (Homo sapiens) (P06280 whole entry, looked up): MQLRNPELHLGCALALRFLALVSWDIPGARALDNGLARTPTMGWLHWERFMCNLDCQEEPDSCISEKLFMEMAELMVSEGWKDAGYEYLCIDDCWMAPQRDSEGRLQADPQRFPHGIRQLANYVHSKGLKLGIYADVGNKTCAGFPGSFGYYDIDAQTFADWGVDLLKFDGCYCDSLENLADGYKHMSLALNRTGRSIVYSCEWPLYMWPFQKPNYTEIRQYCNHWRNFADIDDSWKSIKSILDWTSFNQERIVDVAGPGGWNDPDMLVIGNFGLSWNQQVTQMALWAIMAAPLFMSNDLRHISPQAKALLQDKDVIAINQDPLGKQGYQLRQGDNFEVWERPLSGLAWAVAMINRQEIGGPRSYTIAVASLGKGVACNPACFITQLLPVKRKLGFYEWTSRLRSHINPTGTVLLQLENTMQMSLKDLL
# Chain of Pyruvate kinase PKM (Homo sapiens) (P14618 whole entry, looked up): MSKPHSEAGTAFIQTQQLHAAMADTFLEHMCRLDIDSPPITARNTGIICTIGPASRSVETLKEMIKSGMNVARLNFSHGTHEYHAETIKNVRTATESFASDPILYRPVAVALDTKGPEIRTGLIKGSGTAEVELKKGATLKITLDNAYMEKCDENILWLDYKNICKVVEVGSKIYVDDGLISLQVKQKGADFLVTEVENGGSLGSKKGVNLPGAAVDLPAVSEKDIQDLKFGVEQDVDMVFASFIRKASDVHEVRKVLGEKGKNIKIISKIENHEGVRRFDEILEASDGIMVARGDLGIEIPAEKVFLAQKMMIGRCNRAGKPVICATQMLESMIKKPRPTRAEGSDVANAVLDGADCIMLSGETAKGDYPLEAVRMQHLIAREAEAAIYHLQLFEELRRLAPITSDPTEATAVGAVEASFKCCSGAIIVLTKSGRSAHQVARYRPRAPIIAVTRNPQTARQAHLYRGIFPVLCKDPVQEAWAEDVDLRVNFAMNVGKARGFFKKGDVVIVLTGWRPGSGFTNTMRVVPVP
# Chain of Pyruvate kinase (Leishmania mexicana) (Q27686 2-499 E452W): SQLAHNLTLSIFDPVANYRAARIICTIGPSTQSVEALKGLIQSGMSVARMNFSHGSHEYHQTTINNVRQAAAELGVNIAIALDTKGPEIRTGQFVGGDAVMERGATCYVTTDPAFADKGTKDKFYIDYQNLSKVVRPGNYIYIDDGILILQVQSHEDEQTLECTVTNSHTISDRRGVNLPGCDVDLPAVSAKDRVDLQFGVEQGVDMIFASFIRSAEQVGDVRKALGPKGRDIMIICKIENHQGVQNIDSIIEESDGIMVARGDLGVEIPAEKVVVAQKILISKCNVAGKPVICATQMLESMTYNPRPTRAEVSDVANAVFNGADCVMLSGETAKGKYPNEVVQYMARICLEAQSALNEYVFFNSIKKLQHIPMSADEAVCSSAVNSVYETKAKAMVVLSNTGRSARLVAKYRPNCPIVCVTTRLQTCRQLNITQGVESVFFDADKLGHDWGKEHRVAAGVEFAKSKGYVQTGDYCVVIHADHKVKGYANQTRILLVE
# Chain of Cytochrome P450 2C9 (Homo sapiens) (P11712 whole entry, looked up): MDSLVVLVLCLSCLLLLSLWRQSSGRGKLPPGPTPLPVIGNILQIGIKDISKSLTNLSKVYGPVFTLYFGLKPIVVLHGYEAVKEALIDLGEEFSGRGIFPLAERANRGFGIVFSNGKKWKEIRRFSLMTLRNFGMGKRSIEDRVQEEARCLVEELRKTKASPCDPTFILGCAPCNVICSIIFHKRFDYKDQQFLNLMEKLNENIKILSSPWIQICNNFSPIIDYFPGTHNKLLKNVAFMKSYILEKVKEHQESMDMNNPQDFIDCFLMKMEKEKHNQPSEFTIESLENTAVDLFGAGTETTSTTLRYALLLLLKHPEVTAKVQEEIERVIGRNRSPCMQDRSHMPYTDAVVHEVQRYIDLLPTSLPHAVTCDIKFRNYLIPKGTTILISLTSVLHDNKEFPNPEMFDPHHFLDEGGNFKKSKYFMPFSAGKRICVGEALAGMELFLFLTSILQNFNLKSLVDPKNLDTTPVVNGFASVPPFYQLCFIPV
# Chain of DNA dC->dU-editing enzyme APOBEC-3G (Homo sapiens) (Q9HC16 whole entry, looked up): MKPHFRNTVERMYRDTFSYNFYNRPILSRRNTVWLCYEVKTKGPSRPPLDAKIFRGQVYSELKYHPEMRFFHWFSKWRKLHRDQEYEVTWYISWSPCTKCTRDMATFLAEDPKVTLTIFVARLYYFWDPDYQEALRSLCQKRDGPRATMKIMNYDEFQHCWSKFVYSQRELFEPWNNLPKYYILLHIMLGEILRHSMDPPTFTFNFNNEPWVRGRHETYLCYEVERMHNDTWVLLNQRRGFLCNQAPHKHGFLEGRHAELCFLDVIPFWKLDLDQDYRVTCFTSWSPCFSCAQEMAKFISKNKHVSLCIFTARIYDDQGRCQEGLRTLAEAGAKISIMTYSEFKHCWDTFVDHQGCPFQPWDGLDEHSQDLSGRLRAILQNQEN
smiles,measurement,setting,value
C[C@@H](Cc1ccc(OCC(=O)O)cc1)NC[C@H](O)c1cccc(Cl)c1,outcome,[1],inactive
same,Potency,[2],inactive
same,"activity change, negative = inhibition",[3],-11.2% (inactive)
same,Potency,[4],> 46 µM (inactive)
same,Potency,[5],> 46 µM (inactive)
same,outcome,[6],inactive
same,Potency,[7],inactive
same,Potency,[8],6.31 µM (active)
same,Potency,[9],5.01 µM (active)
same,outcome,[10],inactive
same,Potency,[11],14.1 µM (active)
same,outcome,[12],inactive
same,outcome,[13],inactive
same,outcome,[14],inactive
same,outcome,[15],inactive
same,outcome,[16],inactive
same,outcome,[17],inactive
same,"activity change, negative = inhibition",[18]; at 57.5 µM (top of the series),-1.87% (inactive)
same,max response,[18]; measured here: cell count channel max response,11.5%
same,max response,[18]; measured here: lipid channel max response,8.85%
same,Potency,[19],inactive
same,Potency,[20],inactive
same,Potency,[21],inactive
same,Potency,[22],inactive
CC[C@H](C)[C@H](NC(=O)[C@H](CCCN=C(N)N)NC(=O)[C@H](CCCN=C(N)N)NC(=O)[C@H](CC(C)C)NC(=O)[C@H](Cc1ccccc1)NC(=O)CNC(=O)CNC(=O)[C@@H](N)Cc1ccc(O)cc1)C(=O)O,"activity change, negative = inhibition",[21],10.8% [at 6.83 µM] (inactive)
same,"activity change, negative = inhibition",[22],-13% [at 3.88 µM] (inactive)
NC1(c2ccccc2Cl)CCCCC1=O (stereo not drawn),Potency,[21],inactive
same,Potency,[22],inactive

# — PubChem BioAssay (NCATS)
